According to ChEMBL document CHEMBL3988442, “University of Dundee, Small-Polar-MMV Screening Library” (2021):
Among all 48,000 compounds or so, about 13,000 (27%) showed an effect of 50% or more. Some of the results follow.

system: Wolbachia pipientis; assay: Anti-Wolbachia Cell-Based Screen; format: functional; design: scale not given: in the data most compounds retested in dose-response had high values; conditions: 5 µM

| SMILES | Percent Effect [%] |
| --- | --- |
| CN(C)S(=O)(=O)N1CC[C@]2(O)CCN(c3nccs3)C[C@@H]2C1 | -7.348 |
| Cc1cnn(CCNCC(=O)NCCOc2ccccc2)c1 | -6.94 |
| CCOC1CCN(C(=O)c2cnn(-c3ccccc3Cl)c2)CC1 | -5.801 |
| NC(=O)NCC1CCCCN1Cc1nc(-c2ccco2)no1 (stereo not given) | 116.5 |
| COCCN1C[C@H]2CCN(C(=O)Nc3ccccc3C)CC[C@H]2S1(=O)=O | -14.97 |
| CC(C)c1nccn1C(C)C(=O)NCc1noc(Cc2cccs2)n1 (stereo not given) | 8.731 |
| O=C1NCc2ccccc2CC12CCCN(Cc1ccsc1)C2 (stereo not given) | 112.5 |
| CC(C)c1nc(C2CCCN(C(=O)c3ccc4nncn4c3)C2)no1 (stereo not given) | 123.4 |
| CS(=O)(=O)N1C[C@@H](F)[C@@H](OCc2nc3ccccc3o2)C1 | 18.73 |
| CN(Cc1cc(-c2ccncc2)no1)C(=O)[C@@H]1CSCN1C | 2.417 |
| CN1CCN(c2ccc(NC(=O)c3ccoc3)c(C(F)(F)F)c2)CC1 | 7.046 |
| CCNC(=O)NCc1cnn(-c2ccc(F)cc2F)c1 | -2.386 |
| Cc1cc(C)n(NC(=O)c2cccc3c2OCC3)c(=O)c1 | -19.93 |
| COc1cc(C)sc1C(=O)NCCNc1ccccc1 | -4.959 |
| CN1CCCc2cc(CNC(=O)c3cccnc3O)ccc21 | 90.33 |
| CCn1nnnc1-c1cccc(NC(=O)CCc2cnn(C)c2)c1 | -3.137 |
| COCCNC(=O)Cn1ccc2sc(C)cc2c1=O | 165.3 |
| Cc1cccc2[nH]c(C3CCN(C(=O)c4ccnn4C)CC3)nc12 | 1.136 |
| Cc1cc(CN2CCc3nn(C)c(=O)cc3C2)no1 | -29.82 |
| Cc1nc(CN(CCS(C)(=O)=O)C(C)C)cs1 | -0.8172 |
| CC(C)CNC(=O)CN(CC(=O)NCC(C)C)S(C)(=O)=O | 89.59 |
| O=C1Nc2ccccc2CN(CC2CC2)C12CCNC2 (stereo not given) | 99.74 |
| CNc1ccc(C)cc1C(=O)N[C@H]1C[C@H]2CN(C)CCN2C1 | 9.233 |
| COc1cc(C(=O)N2CCC(c3n[nH]c(C4CC4)n3)CC2)ccc1C | 15.65 |
| COc1ccc(Cl)cc1C(=O)NCC1CCN(C(=O)c2ccoc2)CC1 | -13.86 |

| SMILES | Percent Effect [%] |
| --- | --- |
| Cc1cc(NC(=O)CNC(C)(C)c2nc(C)c(C)s2)no1 | -14.55 |
| Fc1ccc(N2CCCN(c3ccc(Cn4ccnc4)cn3)CC2)cc1 | 119.2 |
| Cc1ccc(N2CCCC(N(C)Cc3ccccn3)C2)nn1 (stereo not given) | 1.725 |
| Cc1nc(CN2CCN(C(=O)c3sccc3C)CC2)cs1 | 154.8 |
| CCOC1CCCN(C(=O)c2[nH]nc(C)c2Br)C1 (stereo not given) | 6.367 |
| CN(C)CCOc1cccc(CN2CCCC3(C2)CN(C)C(=O)O3)c1 (stereo not given) | 103.2 |
| Cc1ccc(N2CCCC(NCc3nc(C)c(C)o3)C2)nn1 (stereo not given) | -3.745 |
| COCCN1CCC(CNC(=O)C2(c3ccccc3)CCC2)C1 (stereo not given) | 100.1 |
| CC(=O)N1CCC(Cc2cccc(-c3ccnn3C)n2)CC1 | 116.5 |
| Cc1ccc(CNC2(Cc3cc(-c4ccccc4)on3)COC2)o1 | -15.57 |
| COCC1COCCC12CCN(Cc1nccs1)CC2.O=C(O)C(F)(F)F (stereo not given) | 97.2 |
| CC(C)c1noc(CCC(=O)N2CCN(C)CC2c2ccccc2)n1 (stereo not given) | 2.762 |
| CC(C)NC(=O)N1CCn2c(nnc2C2CCCN2)C1 (stereo not given) | 102.1 |
| C1CN(CC2CCOCC2)Cc2c(COCC3CC3)nnn2C1.O=C(O)C(F)(F)F | 2.92 |
| O=S(=O)(NCCc1c[nH]c2ccc(F)cc12)C1CCOCC1 | -14.21 |
| CCCc1ccc(CN2CCN(C(=O)CC(C)C)[C@@H]3CS(=O)(=O)C[C@@H]32)o1 | -2.422 |
| Cc1cnc(NC2CCc3c(ccc(=O)n3CC3CC3)C2)nc1 (stereo not given) | -5.786 |
| Cn1cc(S(=O)(=O)N2CCN(S(=O)(=O)c3ccc(Br)s3)CC2)cn1 | 96.55 |
| Cc1c(CNCCCOc2cccnc2)c2ccccc2n1CC(N)=O | -2.741 |
| Cn1nccc1C1CCN(Cc2ccn(-c3ccccc3)n2)CC1 | -5.293 |
| CN(Cc1ccsc1)C(=O)CN1CCCC1Cn1cccn1 (stereo not given) | -10.05 |
| C=C(C)COc1cccc(CN(CC)Cc2noc(C)n2)c1 | -43.03 |
| O=C(c1ccc2[nH]nnc2c1)N1CC[C@H](O)[C@]2(CCCO2)C1 | 85.31 |
| Cc1ccc(NC(=O)Cn2cc(I)cn2)cc1 | 92.57 |
| COc1ccc(NC(=O)CCC2CCCN(S(=O)(=O)C3CC3)C2)c(C)c1 (stereo not given) | -10.5 |

| SMILES | Percent Effect [%] |
| --- | --- |
| Cc1ccc(CNCc2nnc3n2CCCC3C(F)(F)F)o1 (stereo not given) | 18.11 |
| COCC(=O)N1CCN(c2ccc(C(=O)OC)cc2)CC1C (stereo not given) | -2.487 |
| CN(C)S(=O)(=O)NCC1OCCc2cn(CC3CCOCC3)nc21 (stereo not given) | 2.181 |
| CCC[C@H]1CN(c2nccc(NCC)n2)C[C@@H]1NS(=O)(=O)N(C)C | 9.452 |
| CCC1c2ccc(C)n2CCN1C(=O)Cn1cnc2sc(C)cc2c1=O (stereo not given) | 132.6 |
| CC(CN1CCCC1)C(=O)N1CCC(c2nccn2CC2CC2)CC1 (stereo not given) | -20.21 |
| Cn1cc(C(C)(O)CNc2ccccn2)cn1 (stereo not given) | -0.1049 |
| CN(Cc1ccno1)c1nc(C2CCCC2)nc2c1cnn2C | 93.91 |
| Cc1ccccc1C1(C(=O)NCCN2CCCC2)CCOCC1 | 3.645 |
| CSc1nnc(C2CCN(C(=O)N3CCCC3)CC2)n1C(C)C | 114 |
| Cc1cccc(S(=O)(=O)N2C[C@H]3C[C@H](C(=O)NCC4CC4)[C@@H](C2)O3)c1 | -9.673 |
| Cc1cc(C(=O)N2C[C@@H](CN3CCCCC3)[C@@H](CO)C2)ccc1O | -7.322 |
| CC(C)Nc1oc(-c2ccc(S(=O)(=O)N(C)C)o2)nc1C#N | 118.4 |
| CC1CN(CC(=O)Nc2cccnc2)CCN1c1nccs1 (stereo not given) | 0.898 |
| CNC(=O)CN1CCN(C(=O)Nc2ccc(Cl)cc2F)CC1 | 0.4531 |
| O=C(Nc1cc(CSCCO)ccn1)c1ccc(Cl)o1 | -51 |
| CC1C(=O)Nc2cccnc2N1S(=O)(=O)c1cc(F)cc(F)c1 (stereo not given) | -12.84 |
| CN(CC(=O)NCCC#N)C(c1ccccc1)c1ccccc1 | -3.756 |
| Cc1n[nH]cc1CNC1CCN(c2cccc(C(F)(F)F)c2)CC1 | -2.63 |
| CS(=O)(=O)N1CCO[C@@H]2CCN(Cc3ccncc3)CC[C@H]21.O=C(O)C(F)(F)F.O=C(O)C(F)(F)F | 114.1 |
| CC(SCc1cc(Br)cc2cccnc12)C(N)=O (stereo not given) | -22.01 |
| Cn1cnc(S(=O)(=O)NCC2CCN(C(=O)Oc3ccccc3)CC2)c1 | -16.29 |
| O=C(Nc1ccc(Cl)cn1)C1CCCN(CCc2ccccn2)C1 (stereo not given) | 0.2896 |
| Cc1ccc(SCC(=O)NS(=O)(=O)c2ccc3c(c2)OCCO3)cc1 | -12.07 |
| Cl.c1nc(CCC2CCCCN2)cc(N2CCCC2)n1 (stereo not given) | 95.63 |

| SMILES | Percent Effect [%] |
| --- | --- |
| Cn1ncc2c(N3CCN(C(=O)c4ccsc4)CC3)ncnc21 | 110.5 |
| CS(=O)(=O)CCN1CC(c2ccccc2)(c2ccccc2)CCC1=O | -17.1 |
| CCc1ccc(NC(=O)C2OC(c3cccs3)=NN2C(C)=O)cc1 (stereo not given) | 3.495 |
| O=S(=O)(C1CC1)N1CCC2(CC1)CC(Oc1ccccn1)CO2 (stereo not given) | -5.73 |
| CCN(CCNC(=O)c1cccc(C)c1C)C1CC1 | 95.34 |
| CC(C)OCCSc1nnnn1C1CCOCC1 | -9.456 |
| CN(CC1CCN(CCO)CC1)CC(O)c1ccc(F)c(F)c1 (stereo not given) | 6.752 |
| NC(=O)C1CCN(C(=O)NCc2ccccc2Cn2ccnc2)CC1 | -2.267 |
| Cn1cc(C2CCCN2C(=O)Cn2ccc3ccccc32)cn1 (stereo not given) | 10.33 |
| O=C(Cc1cccc2cccnc12)N1CCCN(c2cccnn2)CC1 | -1.609 |
| Cn1cc(CNc2ccc(F)c(N3CCCS3(=O)=O)c2)cn1 | -4.512 |
| Nc1nccnc1C(=O)N1CCN(Cc2cccc3ccccc23)CC1 | -30.2 |
| CN(CCOc1ccccc1)C(=O)Nc1cccn(C)c1=O | -7.911 |
| CCn1c(CN2CCCC2)nnc1C1CCN(Cc2ccncc2)CC1 | -5.506 |
| O=c1c2cccnc2cnn1CC(O)c1cccc(Cl)c1 (stereo not given) | -24.01 |
| CC(C)(C)CNCC1(O)CCCN(Cc2ccccc2F)C1=O (stereo not given) | -15.35 |
| Cc1noc(-c2cccnc2N(C)Cc2cc(C)on2)n1 | 2.996 |
| O=C(NC1CC2(CCN(CCO)CC2)Oc2ccccc21)c1csnn1 (stereo not given) | -25.87 |
| CC(CN1CCCCCC1)NCc1nncn1C1CCCCC1 (stereo not given) | -0.3524 |
| Cn1ccnc1C(NCc1csc(Br)c1)c1ccccc1 (stereo not given) | -0.294 |
| Cc1c(Cl)cccc1OCC(=O)NC1(C#N)CCSC1 (stereo not given) | -5.269 |
| COc1cccc(CCC(=O)N2CCN(Cc3noc(C)n3)CC2)c1 | -5.031 |
| CSC(C)(C)CNC(=O)NCC[S+]([O-])c1ccccc1F (stereo not given) | 3.709 |
| CCOCC(=O)N1C[C@H]2CCC[C@@]2(COC)C1 | 105.6 |
| N#Cc1cn(C2CC2)c(=O)n(Cc2noc(-c3ccsc3)n2)c1=O | -8.2 |
